A short description of assay [1]: NCI Yeast Anticancer Drug Screen. Data for the rad50 strain (AID 155).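 Note: 0% = growth of vehicle-only cultures of the same strain.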 To be noted: S. cerevisiae rad50 strain growth inhibition; at 50.0 µM; hits give high values. The gist of the method: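 Compounds were tested on a yeast strain with an engineered DNA damage repair alteration; the reported value is growth inhibition normalised to vehicle treatment.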
The nature of assay [2]: NCI Yeast Anticancer Drug Screen. Data for the mec2-1 strain (AID 157). The conditions noted are these: S. cerevisiae mec2-1 strain, at 50.0 µM, hits give high values. The gist of the method:
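Yeast mec2-1 mutant treated with compound. Readout: growth inhibition vs vehicle controls.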

The nature of assay [3]: NCI Yeast Anticancer Drug Screen. Data for the sgs1 mgt1 strain (AID 161).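 Note: 0% = growth of cultures given vehicle only.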 To be noted: S. cerevisiae sgs1 mgt1 strain, at 50.0 µM, hits give high values. In outline: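 Test agents were incubated with a DNA-repair-mutant yeast strain. Growth was then read and compared against vehicle-treated controls.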
Assay [4] in a line: NCI Yeast Anticancer Drug Screen. Data for the cln2 rad14 strain (AID 165).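 Note: 0% = growth equal to vehicle treated cultures.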 The conditions noted are these: S. cerevisiae cln2 rad14 strain, at 50.0 µM, hits give high values. In outline: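 cln2 rad14 yeast strain; compound exposure; growth inhibition read vs vehicle controls.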
Assay [5] can be described thus: NCI Yeast Anticancer Drug Screen. Data for the bub3 strain (AID 167). The conditions noted are these: S. cerevisiae bub3 mutant strain, at 50.0 µM, hits give high values. The gist of the method: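 Growth of a checkpoint-deficient yeast mutant is measured after compound exposure. Values represent inhibition relative to vehicle.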
Assay [6] in a line: NCI Yeast Anticancer Drug Screen. Data for the mlh1 rad18 strain (AID 175). To be noted: S. cerevisiae mlh1 rad18 strain growth inhibition; at 50.0 µM; hits give high values. The gist of the method:
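Yeast w/ defined DNA-repair lesions; compound exposure; growth vs vehicle controls → % inhibition.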

The panel holds about 79,000 compounds, 15% with a hit somewhere; the sample as a whole holds those more often. A number with no mark means an inactive call. Calls of active or inactive are those of the source. Cut-off read from the data, not from the text of the source: active = growth inhibition above about 70%; inactive = the rest.

Results on 20 compounds are retold here after PubChem BioAssay (NCI).

Take `CC(C)(C)NC1=NCCNC(c2ccccc2)=C1`: the growth inhibition in assay [1] is -33.5%; in assay [2] it was -52.2%; in assay [3], -19.4%; in assay [4], -4.65%; in assay [5], -30.8%; in assay [6] it was -23.9%.
In the case of `CC(=O)Nc1nnc(C)o1`, the growth inhibition is -0.85% in assay [1]; -3.5% in assay [2]; -1.55% in assay [3]; -40.6% in assay [4]; 10.3% in assay [5]; -2.05% in assay [6].
Regarding `Oc1ccc2ccccc2c1/C=N\Sc1ccc(Br)cc1`, the growth inhibition in assay [1] is 35.1%; in assay [2], 37.5%; in assay [3] it was 64.2%; in assay [4] it was 28.5%; in assay [5], 32.2%; in assay [6], 49.5%.
In the case of `COC1CC(C)OC(OC2C(C)/C=C/C(=O)OC(C)C(COC3OC(C)C(O)C(OC)C3OC)C3OC3/C=C/C(=O)C(C)(O)CC2C)C1O` (stereo not given), the growth inhibition in assay [1] is 1.55%; in assay [2], -5.25%; in assay [3] it was 3.55%; in assay [4] it was 1.5%; in assay [5], 5.25%; in assay [6] it was 5%.
For the compound `C/C=C(\C)C(=O)OC1CC(C)(O)C(=O)C(OC(=O)/C(C)=C/C)C2(C)CCC(O)(C(C)C)C12` (stereo not given), the growth inhibition in assay [1] is -27.2%; in assay [2] it was -30.1%; in assay [3] it was -34.7%; in assay [4] it was -16.8%; in assay [5], -15%; in assay [6] it was -24.8%.
As for `C[CH2][Sn]([CH2]C)([n]1c2ccccc2c2c(C)c3cnccc3c(C)c21)[n]1c2ccccc2c2c(C)c3cnccc3c(C)c21`, the growth inhibition was 72.2% (active) in assay [1]; 14.7% in assay [2]; 25.5% in assay [3]; 44.5% in assay [4]; 25.6% in assay [5]; 71.3% (active) in assay [6].
Consider `O=C(O)CCCC1=C2CCC(=O)C=C2CCC1`, for which the growth inhibition in assay [1] was -15.8%; in assay [2], -24.6%; in assay [3] it was -10.3%; in assay [4], 0.2%; in assay [5], -20.6%; in assay [6] it was -10.1%.
With `CCCC(C)C(O)C(C)C` (stereo not given), the growth inhibition is 1.25% in assay [1]; -19.8% in assay [2]; -5.1% in assay [3]; 3.6% in assay [4]; 8.7% in assay [5]; -18.7% in assay [6].
Consider `CN(C)c1ccc(S(=O)(=O)c2ccc(N(C)C)c([N+](=O)[O-])c2)cc1[N+](=O)[O-]`, for which the growth inhibition is 24% in assay [1]; -9.65% in assay [2]; -9.8% in assay [3]; 0.45% in assay [4]; 3.65% in assay [5]; -30.9% in assay [6].
As to `CC(=O)CC(C)(C)NNS(=O)(=O)c1ccc(C)cc1`, the growth inhibition in assay [1] was 7.8%; in assay [2], -0.65%; in assay [3], -4.1%; in assay [4], -20.9%; in assay [5], 5.35%; in assay [6], -13.6%.
On to `O=C1CC2CC1C1CC(Br)C(Br)C21` (stereo not given), for which the growth inhibition in assay [1] is -2.9%; in assay [2], -17.3%; in assay [3] it was -8.8%; in assay [4], -4.85%; in assay [5] it was -15.7%; in assay [6] it was -1.1%.
As for `CCOC(=O)CC(NC(=O)CC(N)C(=O)O)C(=O)OCC` (stereo not given), the growth inhibition in assay [1] is 7.15%; in assay [2], 3%; in assay [3], -2.7%; in assay [4], -1.25%; in assay [5] it was -0.3%; in assay [6] it was -3.25%.
With `CC(C)(Cc1ccccc1)C(=C=C=C=C(c1ccccc1)C(C)(C)Cc1ccccc1)c1ccccc1`, the growth inhibition in assay [1] was -14.8%; in assay [2], -3.7%; in assay [3] it was -32.2%; in assay [4] it was 5.9%; in assay [5], 2.95%; in assay [6], -15.7%.
For `O=C(O)c1cc(-c2ccccc2Cl)nc2ccccc12`, the growth inhibition in assay [1] was 10.7%; in assay [2], -6.55%; in assay [3] it was -8.3%; in assay [4], -10.7%; in assay [5], 19.8%; in assay [6], 0.45%.
Turning to `CCCCCCC1(C=O)NC(=O)NC1=O` (stereo not given), the growth inhibition in assay [1] was 4.2%; in assay [2] it was -12%; in assay [3], -11.2%; in assay [4], -14.1%; in assay [5], -4.6%; in assay [6] it was -1.35%.
Turning to `Cc1ccc(NC(=O)CCc2nnc3s/c(=C\c4cccc([N+](=O)[O-])c4)c(=O)n23)cc1`, the growth inhibition is -31.4% in assay [1]; -8.45% in assay [2]; -10.6% in assay [3]; 14% in assay [4]; 10.7% in assay [5]; 3.3% in assay [6].
`CCCCCCCCCCCCCCCCCC(=O)N/N=C/c1cc(OC)ccc1OC`: the growth inhibition in assay [1] was 1.55%; in assay [2], 0.05%; in assay [3], -0.05%; in assay [4], -25.2%; in assay [5], -0.6%; in assay [6] it was -28.9%.
As to `Cc1c(C(=O)O)sc2ccc([N+](=O)[O-])cc12`, the growth inhibition in assay [1] is -8.15%; in assay [2], 2.5%; in assay [3], -9.35%; in assay [4], -46.5%; in assay [5], -13.3%; in assay [6], -0.6%.
Regarding `O=C1C=Cn2cc(-c3ccccc3)c(-c3ccccc3)c21`, the growth inhibition in assay [1] was -13.3%; in assay [2], -10.3%; in assay [3] it was -14%; in assay [4], 19.9%; in assay [5], -18.1%; in assay [6] it was -9.2%.
As to `Cn1nc(C(F)(F)C(F)(F)C(F)(F)F)nc1C(F)(F)C(F)(F)C(F)(F)F`, the growth inhibition in assay [1] was 12.6%; in assay [2], 3.6%; in assay [3], 4.45%; in assay [4], -3.75%; in assay [5], -2.15%; in assay [6], 10.6%.
